Bioassay records (PubChem BioAssay)
PI4K2A inh: qHTS for small molecular inhibitors of PI4K2A. 420,000 compounds, 0.13% hits. activity change, negative = inhibition, % at 76.9 µM. purified PI4K2A, ADP-Glo luminescence, 1 h; active compounds read low; in the data active means activity change below about -50%; inconclusive means mostly about -30% to -49%;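 further: -100% = wells without enzyme as full effect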
Target sequence (Q9BTU6 whole entry, looked up): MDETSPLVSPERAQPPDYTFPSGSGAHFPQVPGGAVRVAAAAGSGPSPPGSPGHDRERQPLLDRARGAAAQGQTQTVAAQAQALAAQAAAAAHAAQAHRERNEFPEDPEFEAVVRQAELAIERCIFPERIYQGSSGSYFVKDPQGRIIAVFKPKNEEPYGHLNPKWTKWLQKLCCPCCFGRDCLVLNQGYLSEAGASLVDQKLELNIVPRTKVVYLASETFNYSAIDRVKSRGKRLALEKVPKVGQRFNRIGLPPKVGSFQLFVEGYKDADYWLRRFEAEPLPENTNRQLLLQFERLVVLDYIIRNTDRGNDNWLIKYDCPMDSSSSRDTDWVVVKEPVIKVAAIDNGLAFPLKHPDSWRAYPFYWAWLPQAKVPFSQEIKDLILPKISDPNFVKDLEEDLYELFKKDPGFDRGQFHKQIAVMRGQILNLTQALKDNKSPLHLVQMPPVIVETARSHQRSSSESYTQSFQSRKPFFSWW
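In this quantitative HTS, ADP production by PI4K2A was quantified luminescently after 1 h at ambient temperature; 100 microM adenosine served as plate-quality control.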
Giardia killer: Small Molecules that selectively kill Giardia lamblia: qHTS. activity change, % at 7.66 µM, hits read low. AID 540267, 2011. Giardia lamblia trophozoite viability. 340,000 compounds, 0.15% hits; in the data active means activity change below about -80%; inconclusive means between about -30% and that limit;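 further: parasites exposed to compound for two days anaerobically before the ATP read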
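Anaerobic 48 hrs incubation at 37 deg C of 100 trophozoites/well with test compounds; ATPLite 1-Step luminescence, 15-30 min RT, reports cellular ATP as viability.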
KB-V1 cytotox: qHTS assay for MDR1-selective chemotherapeutics: Primary screen using the drug-selected MDR subline cells KB-V1; KB-V1 MDR cells viability, CellTiter-Glo, 72 h; Potency, µM (series often up to 46.1 µM), actives largely listed as cytotoxic; 400,000 compounds, 3.4% hits; further: potency means the concentration at half of the fitted maximal effect; nearly all actives have a fitted effect of over 60% in size
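Cells of the MDR subline KB-V1 are plated, dosed with compound at multiple concentrations, and incubated 72 h at 37 degrees C; CellTiter-Glo is then added and luminescence read after 10 min.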
Nrf2 block: Nrf2 qHTS screen for inhibitors; Potency, µM (top dose mostly 46 µM), for inactives: at the highest dose activity change, negative = inhibition, hits mostly inhibitors; 360,000 compounds, 2.1% hits; A549 ARE-Fluc reporter, luciferase luminescence, 18-24 h; AID 504444, 2011; further: potency means the concentration at half of the fitted maximal effect; nearly all actives have a fitted effect of over 60% in size
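Reporter: ARE-Fluc in A549. Exposure: 18-24 h, 37 °C, 5% CO2, 5% FBS OPTI-MEM. Readouts: fluorescent cytotoxicity (CellTiter-Fluor), then luminescent Nrf2 signal after BugLite.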
A549 tox: Nrf2 qHTS screen for inhibitors: counterscreen for cytotoxicity. Potency, µM (titrated, usually from 46 µM), for inactives: top-dose activity change, negative = cytotoxicity, hits mostly inhibitors. A549 ARE-Fluc cells, CellTiter-Fluor viability, 18-24 h. 390,000 compounds, 0.16% hits; further: potency means the concentration at half of the fitted maximal effect
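A549 ARE-Fluc cells in 5% FBS OPTI-MEM, 5000 cells/well, rested 2 h then exposed to compounds in concentration-response for 18-24 h at 37 °C. Viability by CellTiter-Fluor fluorescence (Ex 405/Em 525) after 30 min; luciferase luminescence (BugLite, 15 min, RT) read afterwards.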
KB-3-1 tox: qHTS assay for MDR1-selective chemotherapeutics: Primary screen using the parental adenocarcinoma cell KB-3-1; KB-3-1 viability, CellTiter-Glo ATP luminescence, 72 h; Potency, µM (top dose mostly 46.1 µM), actives largely listed as cytotoxic; 400,000 compounds, 1.4% hits; AID 1347075, 2019; further: potency means the concentration at half of the fitted maximal effect; nearly all actives have a fitted effect of over 60% in size
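KB-3-1 parental drug-naive adenocarcinoma cells in DMEM/10% FBS, incubated 72 h at 37 C with pin-transferred compounds across a concentration series. Viability by CellTiter-Glo luminescence; concentration-response curves fitted after normalization.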
An asterisk follows results filed as active; i = inactive; ? = inconclusive; nt = no result shown; [ ] = remark or other dose. An excerpt weighted towards active compounds, which were near 5.7% of everything screened. Unless noted, the call rests on the fitted dose curve; in most records, active means well fitted curve in the direction sought with a large enough effect; inconclusive means small, poorly fitted or top-dose-only effect, or another doubt; inactive means no such curve, though single readings can be large; an effect the other way counts as inactive or inconclusive. Unless noted, on the % scale 0 is the no-effect control and ±100 the full control effect.

SMILES | PI4K2A inh | Giardia killer | KB-V1 cytotox | Nrf2 block | A549 tox | KB-3-1 tox
Cc1ccc(C(C#N)c2ccc(C(=O)c3ccc(F)cc3)cc2)cc1 (stereo not given) | -8 | 15 | i | 26µM* | -1% | ?
N=c1cc(C2(O)CCCCC2)n2c(nc3ccccc32)s1 | 3 | -20 | 16µM* | ? | 2% | ?
CCc1ccccc1NC(=O)CN1C(=O)C2CCCN2c2ncc(Cl)cc21 (stereo not given) | 6 | -1 | 15µM* | -17% | -16% | i
CCOCc1cc(CN2CCN(c3ccccc3OC)CC2)c(O)c2ncccc12 | -3 | nt | nt | ? | 1% | nt
CCCCN(CCCC)S(=O)(=O)c1ccc2oc(C(=O)NCc3ccc(C)cc3)c(C)c2c1 | -1 | nt | i | nt | -1% | i
CC(C)CNC(=O)OCc1cn(Cc2cccc(F)c2)nn1 | -3 | nt | nt | nt | nt | nt
Cc1ccc(C)c(Nc2nc3c(S(=O)(=O)c4ccc(C(C)C)cc4)nnn3c3ccsc23)c1 | -3 | nt | i | 16µM* | ? | ?
CC(C)C(=O)N1CCN(c2ccccc2NC(=O)c2ccc([N+](=O)[O-])o2)CC1 | 0 | -89* | ? | -1% | -8% | i
CC(=O)N1CCN(c2ccc(S(=O)(=O)N3CCOCC3)cc2[N+](=O)[O-])CC1 | 2 | -27 | i | 1% | 3% | i
COc1ccc(Nc2ncnc3sc4c(c23)CCCC4)cc1 | -14 | nt | i | nt | 17% | i
O=C(CSCc1ccccc1)N/N=C/c1ccc(OCC(=O)N2CCCCC2)cc1 | 4 | -5 | 21µM* | -20% | 9% | i
COc1cc(/C=N/NC(=O)c2cccnc2)ccc1OC(=O)c1ccco1 | 5 | -12 | i | 1% | 3%[1.84 µM] | i
CCn1c(SCc2nc3ccccc3[nH]2)nnc1-c1cccs1 | 5 | -1 | 8.2µM* | -18% | 0% | i
Cc1cc2oc(=O)cc(CN3CCN(c4ccccc4)CC3)c2cc1Cl | 1 | nt | i | nt | nt | i
S=C(Nc1ccc(Oc2ccccc2)cc1)N1CCN(c2ccccn2)CC1 | 2 | -13 | i | 16µM* | -21% | i
COCCSc1ncnc2c1oc1nc3c(cc12)COC(C)(C)C3 | -3 | 6 | i | 0% | 0% | ?
CCC(=O)c1ccc(OCCn2cnc3ccccc32)cc1 | -1 | ? | 21µM* | ? | 1% | i
CCN(CC(=O)Nc1c(F)cccc1F)C(=O)CCC(=O)c1ccc(F)cc1 | 0 | -10 | i | 11% | -2% | i
Clc1ccc(Cn2c(-c3cccnc3Cl)nc3ccccc32)c(Cl)c1 | 0 | 8 | 23µM* | 18µM* | ? | ?
COc1ccc(-c2nnc(NC(=O)c3ccc(S(=O)(=O)N4CCCc5ccccc54)cc3)o2)cc1 | -4 | -10 | ? | 14µM* | ? | ?
CC(=O)C1(C(=O)Nc2cc(C)cc(C)c2)CC(c2ccccn2)=NO1 (stereo not given) | 4 | nt | nt | nt | nt | nt
COc1ccc2cc(C(=O)C3CCCN(C(=O)c4ccnn4C)C3)ccc2c1 (stereo not given) | -3 | -1 | 16µM* | ? | 12% | i
O=c1ccc(C(F)(F)F)cn1Cc1cc(=O)n2ccsc2n1 | 1 | -3 | i | 2% | 4% | i
O=c1cc(CNc2cc(C(F)(F)F)cc(C(F)(F)F)c2)nc2sccn12 | 0 | -2 | 26µM* | ? | -2% | 23µM*
CSc1ccc(-c2csc(N3CCC(C(N)=O)CC3)n2)cc1 | -2 | nt | nt | nt | nt | nt
SMILES | PI4K2A inh | Giardia killer | KB-V1 cytotox | Nrf2 block | A549 tox | KB-3-1 tox
CC(C)c1ccccc1OCC(O)CN1CCN(S(=O)(=O)c2ccc([N+](=O)[O-])cc2)CC1 (stereo not given) | 6 | 29 | ? | ? | 0% | 6.5µM*
O=C(NCc1ccco1)c1cc(S(=O)(=O)N2CCOCC2)c(Cl)cc1Cl | 5 | -4 | i | 18µM* | ? | i
COc1ccc(-c2noc(CSc3nnc(-c4ccc(Cl)cc4)n3C)n2)cc1OC | 4 | nt | i | 5% | 0% | i
CCC1=Nc2cc(C(=O)NCCN3CCOCC3)ccc2Sc2ccc(C)cc21 | 0 | 8 | i | -19% | 5% | i
CC1=NN(c2ccc(Cl)cc2)C(=O)C1 | ? | -26 | i | 5% | 1% | i
COc1ccc(CN2C(=O)[C@]3(NCCc4c3[nH]c3ccc(OC)cc43)c3cc(F)ccc32)cc1 | 4 | nt | nt | nt | nt | nt
CC(C)[n+]1ccn(C2=C([O-])c3ccccc3C(=O)/C2=N\S(=O)(=O)c2ccccc2)c1 | -9 | -8 | i | 23µM* | -8% | ?
Cc1ccsc1C(=O)OCC(=O)NCCNC(=O)COC(=O)c1sccc1C | -2 | -3 | i | 15% | 2% | i
CC(C)(Oc1ccc(Cl)cc1)C(=O)OCCCOC(=O)C(C)(C)Oc1ccc(Cl)cc1 | 3 | nt | nt | nt | nt | nt
Cc1cccc(C)c1NC(=O)CN(C)C(=O)COc1cccc2c1OC(C)(C)C2 | -4 | -8 | i | 5% | 4% | i
O=c1c2cc(N3CCOCC3)ccc2[nH]c(=S)n1Cc1cccc(Cl)c1 | -6 | 49 | ? | ? | ? | i
C/C(C=NNC(=O)CSc1nnc(-c2ccc(Cl)cc2)n1-c1ccc(C)cc1)=C\c1ccccc1 | -1 | nt | nt | nt | nt | nt
Cn1c(SCC(=O)N2CCN(c3ccccc3)CC2)nnc1-c1cc2ccccc2o1 | -2 | 18 | i | ? | -23% | 23µM*
CCCNC(=O)Nc1ccc2c(c1)N(C)C(=O)c1ccccc1S2 | 1 | -5 | 21µM* | -24% | 11% | ?
O=S(=O)(c1ccc(Cl)c(F)c1)N1CCC(c2nc(-c3ccncc3)no2)CC1 | -1 | 5 | 21µM* | nt | 0% | i
COC(=O)c1c(C)n(-c2ccc(C)cc2)c2ccc(O)cc12 | 5 | -18 | ? | nt | -1% | ?
Cc1csc(NC(=O)c2ccc(COc3ccccc3F)o2)n1 | 0 | nt | nt | nt | nt | nt
COc1ccc(S(=O)(=O)N2c3ccccc3OCC2C)cc1 (stereo not given) | 5 | 20 | ? | ? | -21% | 1.2µM*
COc1cccc2c1OC[C@@H](CO)[C@H]2N(C)C(=O)Nc1ccc(Cl)cc1Cl | 2 | 69 | 3.3µM* | 18µM* | -6% | 23µM*
Cc1cc(Sc2nc(N)ncc2[N+](=O)[O-])ncn1 | -14 | -14 | i | 24% | -6% | 16µM*
O=C(c1cc([N+](=O)[O-])ccc1N1CCCCC1)N1CCCCC1 | 0 | -9 | 16µM* | 9% | -23% | i
